Assay outcomes from PubChem.
SW480 rerep: induces DNA re-replication in SW480 colon adenocarcinoma cells; Potency, µM (series often up to 46.1 µM), without a hit: at the top dose re-replication activation, actives largely listed as activators; SW480 DNA re-replication, Hoechst DNA content imaging, 48 h; AID 624297; hit rate 1.8% among 340,000; also: % of control where 0% means no effect; nearly all actives have a fitted effect of over 55% in size
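Hoechst fluorescence of nuclei (405 nm excitation, 500-530 nm emission) measured by plate-scanning imager after 48 hr compound exposure at 37 C; re-replication scored as increased number of nuclei with elevated intensity.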
RORgamma inh: blocks mouse ROR gamma transcriptional activity; P51450; Drosophila S2 Gal4-RORgamma UAS-luciferase reporter, 20 h; Potency, µM (highest dose often 53.6 µM), inactives show at the highest dose activity change, negative = inhibition, most hits filed as inhibitors; hit rate 5.4% among 310,000; AID 2551; also: % is scaled to controls: 0 for no effect and ±100 for the full control effect; nearly all actives have a fitted effect of over 60% in size
Target sequence (P51450 whole entry, looked up, the tested form may be a part): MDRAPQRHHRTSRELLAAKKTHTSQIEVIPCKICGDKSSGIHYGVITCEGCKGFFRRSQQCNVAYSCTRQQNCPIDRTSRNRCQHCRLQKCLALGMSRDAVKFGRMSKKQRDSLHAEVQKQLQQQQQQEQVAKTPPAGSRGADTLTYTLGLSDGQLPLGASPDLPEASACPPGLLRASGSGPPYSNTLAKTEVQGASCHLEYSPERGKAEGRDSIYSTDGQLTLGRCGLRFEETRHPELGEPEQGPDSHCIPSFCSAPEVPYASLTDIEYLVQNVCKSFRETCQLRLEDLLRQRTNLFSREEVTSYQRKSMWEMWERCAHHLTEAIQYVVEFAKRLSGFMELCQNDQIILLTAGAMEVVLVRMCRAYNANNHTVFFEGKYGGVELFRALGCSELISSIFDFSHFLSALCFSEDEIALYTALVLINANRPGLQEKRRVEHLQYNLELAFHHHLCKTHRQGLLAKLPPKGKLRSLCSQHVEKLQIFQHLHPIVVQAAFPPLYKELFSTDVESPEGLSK
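Luminescence from a UAS-regulated Photinus luciferase reporter in stably transfected Drosophila Schneider cells is measured; decreased signal marks ROR gamma inhibition. Fusion expression is induced by 700 uM copper sulfate for 20 hr.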
VP16 counter: inhibits Gal4-VP16 luciferase reporter, ROR gamma counter-screen. hit rate 3.5% among 310,000. AID 2546. Potency, µM (top dose mostly 53.6 µM), without a hit: at the top dose activity, negative = inhibition, usual class: inhibitors. Drosophila S2 Gal4-VP16 UAS-luciferase, luminescence, 20 h;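 also: Gal4-VP16 expression switched on by copper sulfate through the metallothionein promoter; % is scaled to controls: 0 for no effect and ±100 for the full control effect; nearly all actives have a fitted effect of over 50% in size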
MCF10A rerep: DNA re-replication induction in MCF 10a cells. MCF 10A DNA re-replication, Hoechst nuclear intensity, 48 h. Potency, µM (titrated, usually from 46.1 µM), for inactives: top-dose activity, positive = re-replication, usual class: activators. hit rate 2.9% among 350,000; also: % of control where 0% means no effect; nearly all actives have a fitted effect of over 50% in size
ELG1 repair inh: ELG1-dependent DNA repair inhibition; HEK293T ELG1-luciferase reporter, luminescence, 16 h; DNA damage induced by 5-fluorouridine; Potency, µM (highest dose often 46.1 µM), for the others: at the top dose activity change, negative = inhibition, most hits filed as inhibitors; hit rate 2.3% among 330,000; AID 504467; also: % is scaled to controls: 0 for no effect and ±100 for the full control effect; nearly all actives have a fitted effect of over 55% in size
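5-Fluorouridine DNA damage + compound/DMSO, 2,000 cells/well, 16 h, 37 °C/5% CO2. ONE-Glo, 30 min RT, luminescence. Readout = decrease in reporter signal.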
An asterisk follows results filed as active; ? = inconclusive; . = no result shown; [ ] = dose if it differs, or a comment. The list is not random: actives were taken first. Their share in the collection is about 10%. Calls follow the shape of the dose curve; as a rule, active = well fitted curve in the direction sought with a large enough effect; inconclusive = small, poorly fitted or top-dose-only effect, or another doubt; inactive = no such curve, though single readings can be large; an effect the other way counts as inactive or inconclusive. Potency is read from the fitted curve at half-maximal effect.

SMILES	SW480 rerep	RORgamma inh	VP16 counter	MCF10A rerep	ELG1 repair inh
O=c1[nH]c2cc3c(cc2cc1CN(Cc1cccnc1)Cc1nnnn1Cc1ccco1)OCCO3	1%	19%	6%	3%	23µM*
Cc1cc(OC(F)F)ccc1NC(=O)Nc1ccc2c(c1)OCO2	-6%	-2%	-1%	-1%	-5%
O=C(Nc1ccc(N2CCOCC2)c(S(=O)(=O)Nc2ccccc2Cl)c1)c1ccc(=O)[nH]n1	-10%	.	.	9%	.
CC(=O)OC[C@@H]1O[C@H](C/C=N\O[C@@H](C)c2cn([C@H](CO)Cc3ccccc3)nn2)C=C[C@@H]1OC(C)=O	.	1%[10 µM]	8%[10 µM]	.	.
CN1/C(=C\C(=O)c2cncc(Br)c2)C(C)(C)c2ccccc21	?	-76%	11µM*	16µM*	16µM*
Cc1ccc(Cc2nc(-c3ccncc3)no2)cc1	-10%	?	-9%	4%	?
CCc1ccccc1NC(=S)N1CCCCCC1	-2%	14µM*	?	-1%	-8%
CC(C)NC1=C(Cl)C(=O)c2ccccc2C1=O	13µM*	?	?	?	1%
CC1CCc2nc3ccc(S(=O)(=O)N4CCC(C(=O)NC(C)c5ccccc5)CC4)cc3c(C(=O)O)c2C1 (stereo unspecified)	-1%	12%	5%	-1%	0%
CCC(=NCCc1c(C)[nH]c2ccc(OC(F)(F)F)cc12)C1=C(O)CC(c2ccccc2)CC1=O (stereo unspecified)	12µM*	10%	-5%	?	?
Cn1cccc1C(=O)N1CCC2(CCN(C(=O)Nc3cccc(F)c3)CC2)CC1	.	33%	16%	.	.
COc1ccc(-n2c(=S)[nH]c3c(sc(=S)n3-c3ccccc3)c2=O)c(OC)c1	4%	-21%	-4%	3%	0%
Cc1ccc2cc3c(nc2c1)OCC3	8.2µM*	21%	6%	-5%	?
COc1cccc(C(=O)Nc2nc3c(s2)CN(C)CC3)c1	-3%	15%	13µM*	-2%	?
O=C(c1cn(-c2ccccc2)nc1-c1ccc(F)cc1)N1CCCCC1	2%	?	-1%	?	-21%
O=C(N/N=C/c1ccc(-c2ccccc2Cl)o1)c1ccccc1	?	3.5µM*	7.9µM*	29µM*	-15%
N#Cc1c(N)nc2c(c1-c1ccc(F)cc1)c(=O)nc1sccn12	-11%	22%	-12%	1%	?
CCc1nnc(NC(=O)c2oc3ccc(Br)cc3c2C)s1	-4%	.	.	21µM*	?
S=c1[nH]nc(-c2ccccc2Cl)n1/N=C/C=C/c1ccco1	-62%	?	-16%	1%	4%
O=C1NC2(CCCC2)N=C1c1ccc(Cl)cc1	-5%	31%	3%	-5%	?
COc1cc([N+](=O)[O-])ccc1NC(=O)NCC1CCN(Cc2ccc(Cl)cc2)CC1	?	0%	-16%	9%	23µM*
COc1ccccc1S(=O)(=O)Cc1ccc(C(=O)N2CCCC2)o1	-1%	17%	-6%	22%	1%
CCOc1cccc(C(=O)NC(=S)Nc2cccc(C)c2)c1	0%	2.5µM*	10µM*	9%	?
Cc1ccc(C)c(N2CCN(C(=O)CCc3nc(-c4ccccc4Cl)no3)CC2)c1	-17%	.	.	?	?
CC(C)c1ccc(S(=O)(=O)N(C)C2(C)CCS(=O)(=O)C2)cc1 (stereo unspecified)	-17%	.	.	?	-5%
SMILES	SW480 rerep	RORgamma inh	VP16 counter	MCF10A rerep	ELG1 repair inh
O=C(CCn1c(=O)c2ccccc2n(CC(=O)NCCC2=CCCCC2)c1=O)NCc1ccco1	-5%	6%	13%	2%	3%
CCOc1ccc(NC(=O)CN(C)S(=O)(=O)c2ccc(-c3ccc(=O)[nH]n3)s2)cc1	19%	11%	-1%	-1%	?
CCCCOc1ccccc1C(=O)N(Cc1ccco1)C1CCS(=O)(=O)C1 (stereo unspecified)	-8%	2%	-5%	-1%	6%
CCOc1ccc(C(=O)N/N=C(/C)C2C(=O)c3ccccc3C2=O)cc1	1%	1.1µM*	2.8µM*	-2%	?
CC(C)CCNC(=O)CN(Cc1ccccc1)C(=O)CCC(=O)Nc1ccccn1	-2%	2%	5%	?	3%
O=C(NCc1nc2ccccc2[nH]1)c1cccc(S(=O)(=O)N2CCCCC2)c1	-7%	1%	3%	1%	-10%
CCOC(=O)c1ccccc1NC(=O)c1c(F)c(F)c(F)c(F)c1F	?	?	-7%	21µM*	7%
COc1ccccc1-c1cc(C(F)(F)F)nc(N2CCCCC2)n1	-1%	8%	-8%	26%	11%
C(=C/c1nccc2c1[nH]c1ccccc12)/c1ccc2c(c1)OCO2	21µM*	0.89µM*	-24%	?	?
O=C(/C=C/N1CCOCC1)c1ccc(-c2ccccc2)cc1	15µM*	14%	-11%	9%	?
Cc1cc(C)cc(NC(=S)N2CCCC2)c1	-1%	13µM*	?	0%	-1%
Cc1ccc2c(c1)c1ncnc(N3CCOCC3)c1n2C	-2%	14%	4%	?	?
CCOC(=O)C1OC1c1ccccc1 (stereo unspecified)	.	-13%	-10%	.	.
C[C@@H](NC(=O)c1nc[nH]c1C(=O)OCc1ccccc1)c1ccccc1	-11%	.	.	5%	?
COc1ccc(N(C(=O)CNC(=O)c2ccco2)C(C(=O)NCC2CCCO2)c2ccccc2)cc1OC (stereo unspecified)	?	-2%	8%	4%	0%
N#C/C(=C/c1ccc(-c2ccc(Br)cc2)o1)C(=O)NC1CCCCC1	?	26%	-25%	18µM*	-21%
CC(C)C[C@@H](C(=O)NCC1CCCO1)N1C(=O)N2CCc3c([nH]c4ccccc34)[C@@]2(C)C1=O (stereo partly specified)	-17%	29%	-1%	8%	-2%
CC1Cn2c(nnc2C23CC4CC(CC(C4)C2)C3)S1 (stereo unspecified)	?	-11%	6%	15µM*	12%
CCS(=O)(=O)c1ccc(C(=O)Nc2ccccc2OC)c(Cl)c1Cl	-6%	21%	-6%	4%	?
COCCCNC(=O)c1c(N)n(-c2ccc(S(N)(=O)=O)cc2)c2nc3ccccc3nc12	9.2µM*	-42%	-22%	7.3µM*	11%
Cc1cc[n+](CCC(=O)O)c2ccccc12	-1%	22%	0%	-3%	20%
C/C(=N/Nc1cc(-c2ccccc2)nc(-c2ccccc2)n1)c1ccc(O)cc1	-2%	-1%[10 µM]	-28%	18µM*	1%
CCS(=O)(=O)CCSc1nc2ccccc2s1	-10%	4%	24%	0%	29%
